Sampled rows, rich in hits. Any-hit rate of the full collection: about 2.7%.
ALOX12 inh = Primary qHTS assay for inhibitors of human arachidonate 12S-lipoxygenase (ALOX12): Round 2; purified 12hLO, xylenol orange hydroperoxide absorbance; Potency, µM (series often up to 108 µM), most hits filed as inhibitors; hit rate 1.1% among 580,000; Polyunsaturated fatty acid lipoxygenase ALOX12 (Homo sapiens), P18054
Target sequence (P18054 whole entry, looked up): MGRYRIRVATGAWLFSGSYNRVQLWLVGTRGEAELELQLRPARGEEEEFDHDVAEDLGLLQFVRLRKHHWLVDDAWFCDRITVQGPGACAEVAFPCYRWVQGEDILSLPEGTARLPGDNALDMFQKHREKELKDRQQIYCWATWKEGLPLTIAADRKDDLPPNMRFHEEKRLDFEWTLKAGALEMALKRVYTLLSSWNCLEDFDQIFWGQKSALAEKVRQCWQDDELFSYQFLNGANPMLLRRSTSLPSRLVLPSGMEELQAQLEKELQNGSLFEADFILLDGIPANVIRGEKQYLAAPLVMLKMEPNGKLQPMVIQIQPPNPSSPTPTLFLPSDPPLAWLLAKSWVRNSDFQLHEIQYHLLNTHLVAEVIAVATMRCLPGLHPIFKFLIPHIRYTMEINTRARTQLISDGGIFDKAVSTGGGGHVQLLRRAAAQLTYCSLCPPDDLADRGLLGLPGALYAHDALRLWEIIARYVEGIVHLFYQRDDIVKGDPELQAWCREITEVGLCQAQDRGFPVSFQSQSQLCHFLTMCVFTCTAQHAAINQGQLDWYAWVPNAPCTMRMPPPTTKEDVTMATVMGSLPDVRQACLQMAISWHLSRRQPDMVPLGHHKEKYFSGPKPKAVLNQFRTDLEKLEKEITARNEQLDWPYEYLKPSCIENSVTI
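Purified human 12hLO at 150 nM in 25 mM Hepes, 0.01% Triton X-100, pH 7.0, preincubated 15 min at room temperature with compound. Reaction started with 40 uM arachidonic acid, 30 min at room temperature. Hydroperoxide measured by Fe-xylenol orange, 573/405 nm absorbance ratio.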
S2 tox = Viability Counterscreen for Primary qHTS for Inhibitors of ATXN expression; S2 cells (HEK-293 line with an ATXN2-luciferase reporter) viability, CellTiter-Fluor protease fluorescence, 24 h; Potency, µM (doses to about 56.7 µM), actives largely listed as cytotoxic; hit rate 0.49% among 400,000; note: nearly all actives have a fitted effect of over 40% in size
HepG2 tox-1 = qHTS for Inhibitors of TGF-b: Cytotox Counterscreen; HepG2 CAGA-GFP viability, ATP luminescence, 18 h; Potency, µM (series often up to 46.1 µM), actives largely listed as cytotoxic; hit rate 0.76% among 410,000; AID 588856, 2011
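HepG2 CAGA-GFP cells (1000/well, DMEM with 1% FBS) received compound, then TGF-beta at 500 pg/mL final, and were incubated 18 hours at 37 degrees C. Viability was read by CellTiter-Glo luminescence. Media-only wells were set as complete cell-killing and DMSO as no toxicity.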
TGFb SMAD3 inh = qHTS for Inhibitors of TGF-b; HepG2 CAGA-GFP TGF-b/SMAD3 reporter, GFP fluorescence, 18 h; TGF-beta stimulated, 500 pg/mL final; Potency, µM (top dose mostly 46.1 µM), hits mostly inhibitors; hit rate 1.2% among 410,000; AID 588855, 2011; note: nearly all actives have a fitted effect of over 65% in size
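Cell-based qHTS in HEPG2 carrying a CAGA-GFP Smad reporter; compounds added before 500 pg/mL final TGF-beta, 18 h incubation at 37 degrees C, GFP fluorescence quantified per cell by imaging cytometry.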
ATXN2 expr inh = Primary qHTS for Inhibitors of ATXN expression. hit rate 0.72% among 360,000. Potency, µM (series often up to 57 µM), most hits filed as inhibitors. HEK-293 ATXN2-luciferase reporter, luminescence, 24 h. AID 1745845, 2022; note: nearly all actives have a fitted effect of over 55% in size
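qHTS (up to 57 uM final) was run with 24 h compound exposure of reporter cells at 37 °C. Each well was multiplexed: SteadyGlo luminescence measured ATXN2-luciferase expression after a fluorogenic Gly-Phe-AFC viability readout (25 uM final).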
TGFb CAGA inh = qHTS for Inhibitors of TGF-b: Confirmation of Cherry Picks. shares compounds with TGFb SMAD3 inh. HepG2 CAGA-GFP TGF-b reporter, GFP fluorescence, 18 h; cells stimulated with TGF-beta, 500 pg/mL. Potency, µM (doses to about 46.1 µM), usual class: inhibitors. hit rate 63% among 1,600; note: nearly all actives have a fitted effect of over 65% in size
HepG2 tox-2 = qHTS for Inhibitors of TGF-b: Cytotox Counterscreen for Cherry Picks; shares compounds with TGFb SMAD3 inh; hit rate 27% among 1,600; Potency, µM (series often up to 46.1 µM), usual class: inhibitors; HepG2 CAGA-GFP viability, ATP luminescence, 18 h; cells stimulated with TGF-beta, 500 pg/mL; note: nearly all actives have a fitted effect of over 70% in size
TGFb CCL64 inh = qHTS for Inhibitors of TGF-b: CCL64 Cells Orthogonal Assay for Cherry Picks; shares compounds with TGFb SMAD3 inh; CCL64 CAGA-GFP reporter, TGF-b stimulated, GFP fluorescence, 18 h; Potency, µM (series often up to 46.1 µM), most hits filed as inhibitors; hit rate 41% among 1,600; AID 720536, 2013; note: nearly all actives have a fitted effect of over 65% in size
TGFb COP inh = qHTS for Inhibitors of TGF-b: Hit Validation in HepG2 Cells using COP promoter. hit rate 3% among 1,600. shares compounds with TGFb SMAD3 inh. Potency, µM (series often up to 46.1 µM), usual class: inhibitors. HepG2 COP-GFP TGF-b reporter, GFP fluorescence, 18 h; cells stimulated by added recombinant TGF-beta; note: nearly all actives have a fitted effect of over 70% in size
Hits are given with their value; – = inactive; ? = inconclusive; · = no result shown. Calls come from the whole dose curve; as a rule, active = well fitted curve in the direction sought with a large enough effect; inconclusive = small, poorly fitted or top-dose-only effect, or another doubt; inactive = no such curve, though single readings can be large; an effect the other way counts as inactive or inconclusive.

SMILES	ALOX12 inh	S2 tox	HepG2 tox-1	TGFb SMAD3 inh	ATXN2 expr inh	TGFb CAGA inh	HepG2 tox-2	TGFb CCL64 inh	TGFb COP inh
COc1ccc(Cl)cc1NC(=O)CSc1nnc(Cc2ccc(C)cc2)c(=O)[nH]1	–	–	–	8.9µM	–	21µM	?	–	–
O=[N+]([O-])c1cccc2c(N3CCCC3)ccnc12	–	–	5.6µM	7.1µM	?	7.3µM	16µM	?	?
COc1cc2oc(=O)cc(-c3ccc(-c4ccc(O)cc4)cc3)c2c(OC)c1OC	–	?	–	11µM	?	18µM	?	?	–
Cc1ccc(S(=O)(=O)N2CCN(CCc3ccccc3)CC2)c(C)c1	?	–	–	?	–	23µM	?	?	–
Cc1ccccc1-n1c(C)nnc1SCC(=O)Nc1c(C#N)c(C)c(C)n1Cc1ccccc1	–	·	·	·	·	·	·	·	·
CCOc1ccccc1N	–	–	–	–	–	·	·	·	·
CCOC(=O)N1CCN(C(=O)c2ccc(N3CCCCS3(=O)=O)cc2Cl)CC1	–	·	·	·	·	·	·	·	·
CCc1noc(-c2ccn3c(CNC(=O)CCc4ccccc4)nnc3c2)n1	–	·	·	·	·	·	·	·	·
CSc1ccccc1C(=O)NCCC1=CCCCC1	–	·	·	·	·	·	·	·	·
Cc1cccc(N2CCN(C(=O)CCCSc3nc4ccccc4[nH]3)CC2)c1C	–	–	–	?	–	?	?	13µM	–
COc1cc(NC(=O)N2CCc3nc(Nc4cc(Cl)cc(Cl)c4)ncc3C2)cc(OC)c1OC	–	–	–	18µM	?	21µM	?	7.3µM	–
COc1ccc(-c2coc3c(C(=O)NCC(C)C)cccc23)c(C)c1	–	–	–	?	–	13µM	?	?	–
CC1(C)CN(Cc2cc(C#N)ccc2F)CCO1	–	·	·	·	·	·	·	·	·
O=C(NC1=C(Nc2ccc(Cl)cc2)C(=O)c2ccccc2C1=O)c1ccccc1	–	?	28.2µM	8.91µM	–	14.6µM	20.6µM	?	–
CC(=O)NCC1(COc2cnccn2)C[C@@H](O)[C@@H](O)C1 (some centres undefined)	–	·	·	·	·	·	·	·	·
CCCCCOC(=O)c1[nH]c2c(c1C)C(=O)CC(c1ccco1)C2 (centres undefined)	·	?	–	0.79µM	–	1.2µM	–	0.23µM	–
COc1ccccc1Cn1c(CNS(=O)(=O)c2ccc(C(C)C)cc2)nc2cccnc21	–	·	–	?	·	·	·	·	·
CCNC(=S)/N=C(\N)Nc1nc(C)c2cc(C)ccc2n1	?	–	–	?	–	·	·	·	·
CCOC(=O)CNC(=O)C(=O)NCC(=O)OCC	–	·	·	·	·	·	·	·	·
Cc1sc2ncnc(N3CCC(C(=O)N(C)CC(=O)Nc4ccc(Cl)c(C(F)(F)F)c4)CC3)c2c1C	–	?	–	11µM	?	5.2µM	?	9.2µM	–
O=C(NC(=S)Nc1ccc(N2CCOCC2)cc1)c1ccc(Cl)cc1	–	–	–	–	–	·	·	·	·
Cc1nc(-c2ccc(S(=O)(=O)N3CCCN(CCc4ccccc4)CC3)s2)cs1	–	–	–	8.9µM	–	8.2µM	?	?	–
COc1ccc(-c2nnc(C3CCN(S(=O)(=O)c4ccc(C)c(C)c4)CC3)o2)cc1	–	–	–	–	–	·	·	·	·
COc1cc2c(cc1OC)C(C)N(C(=O)c1cc(C)on1)CC2 (centres undefined)	–	?	–	11µM	–	7.3µM	–	?	?
Clc1ccccc1OCCN1CCC(Cc2ccccc2)CC1	?	?	–	?	·	·	·	·	·
SMILES	ALOX12 inh	S2 tox	HepG2 tox-1	TGFb SMAD3 inh	ATXN2 expr inh	TGFb CAGA inh	HepG2 tox-2	TGFb CCL64 inh	TGFb COP inh
COc1ccc2[nH]c3c(c2c1)CCN1C(=O)C(CC(=O)NCCC2=CCCCC2)C[C@H](C(=O)N(C(C)C)C(C)C)[C@@]31C (some centres undefined)	–	?	–	10µM	?	?	–	?	–
CC(OC(=O)Cc1ccc(F)cc1)C(=O)NCc1ccc2c(c1)OCO2 (centres undefined)	–	–	–	?	–	–	–	–	–
COc1cc(F)ccc1-c1ccnc2nc(Cc3ccc(F)cc3)nn12	–	·	·	·	·	·	·	·	·
CCC(C(=O)O)N1C(=O)/C(=C/C(C)=C/c2ccccc2)SC1=S (centres undefined)	?	?	–	?	–	·	·	·	·
CCCCCCN1C[C@H](O)[C@@H](n2cc(-c3ccc(F)cc3)nn2)C[C@@H]1c1ccc(Cl)cc1	–	?	–	?	?	·	·	·	·
COC(=O)c1ccccc1NC(=O)CSc1nc(C)cc(C)n1	–	–	–	–	–	·	·	·	·
COC(=O)[C@@]1(Cc2ccc(OC)cc2)[C@H]2c3cc(C(=O)N4CCCC4)n(Cc4c(CO)[nH]cc(C)c4=O)c3C[C@H]2CN1C(=O)c1ccccc1	–	–	–	?	–	–	–	–	–
Cc1cc(Br)cc(/C=N/NC(=O)c2ccc3c(c2)OCO3)c1O	–	?	1.8µM	5.6µM	·	·	·	·	·
O=C(NCc1ccc2c(c1)OCO2)c1cc([N+](=O)[O-])ccc1N1CCCCC1	–	?	–	?	–	?	–	?	–
COc1ccc(C(=O)N2CCC(C(=O)N(C)Cc3ccc(C)cc3C)CC2)c2ccccc12	–	·	·	·	·	·	·	·	·
CCSc1ccc([C@@H]2[C@@H]3C(=O)N(CC)C(=O)[C@@H]3[C@]3(C(=O)OC)CCCN23)cc1	?	–	–	?	–	?	–	–	–
COc1ccc2cc(CNCCOCCOCCNCc3ccc4cc(OC)ccc4c3)ccc2c1	?	·	4µM	3.2µM	?	–	21µM	4.6µM	?
